The first test deals with SLC10A7. The test is described as follows: pooled miR-30 sensor sort-seq; sequence = guide strand. The following applies: shRNA.
On to TATAGATACAACATTTACTTGC, for which the sensor-assay potency score (higher = more potent) came out at 0.105.
On the same count and under the same terms, the same measure for ATCATGAGGAGTACACTGCTGC: -0.556; for TACATCATTATAAACTCTGTAA: -0.408.
TAAAAGCATAAAACTCAGCTGG gave a sensor-assay potency score (higher = more potent) of -0.225.
On the same count and under the same terms, the same measure for TTACTTACCAAAAAACTTCCAA: 0.24; for AACAGTATGAGAACAAGGCTGA: 0.508.
The same measure, in the same setting: the same measure for TTTAGCTCCAGCGATCGCCAGC: -1.45; for ATGAGGAGTACACTGCTGCTGA: -0.89.

In another test the target is SLC12A1. Described as above. The following applies: shRNA.
TATCTTTGATAGTCGCTTCCAA: the sensor-assay potency score (higher = more potent) was 0.0928.
As for TTTCTTGTTTATCAACAGCAGT, the sensor-assay potency score (higher = more potent) is -1.1.
The same measure, in the same setting: the same measure for TTGTAGACTCAACTACTTCTTA: -0.589; for TTGATGACAAACATGACTGCAC: 0.915; for TTTCTTATATCCAATCACCAGA: -0.816.
The same measure, in the same setting: the same measure for TTGAGTGCTGGCTTCCACCAGT: -0.0176; for TTGTGTGAGAATCATAAGCGTG: -0.782; for TTGCTCGTGAATCTCAAGCAGG: -0.686.
On the same count and under the same terms, the same measure for TTGAATATTTTGTAGACTCAAC: -1.22.
TTTGTGAGGATTTCCAACCAAG returned a sensor-assay potency score (higher = more potent) of -0.956.
Still for that read-out and setting: the same measure for TTCCAATGCTAGTCTCTCCTGT: 0.793; for TATGACACTAACTTGAAAGCGA: 0.571.

Another test addresses SLC12A6. The test is described as above. The following applies: shRNA.
In turn, TTGTCTCTGAGAACAACCCCTT gave a sensor-assay potency score (higher = more potent) of -0.146.
Still for that read-out and setting: the same measure for TAAGTCTTCATCTAGTTTCAGT: -0.702.
The same measure, in the same setting: the same measure for TTTTTGAAGAAGTAGAGGCTGC: 0.521; for TGTACTTGTAGATCATACCAGC: -0.605.
Same read-out and setting: the same measure for TACTGTTGTCTTCTAATTGGGC: -0.548; for TAGCTTGTAGCAGCCTCGGTGC: -1.11; for TTCTTTAGTAAGATGAAGCTGT: 0.156.
With TATTGAGATAAGCATTTCGAGC, the sensor-assay potency score (higher = more potent) was -1.39.
Same read-out and setting: the same measure for TTGTTAACTATAACCTCGTTGA: -0.0795; for TTTTAGTGTGTGGAGGTCCTTC: -0.634.
On the same count and under the same terms, the same measure for TATCAAAATATTCATCTCCTTC: -0.342.
With TTACTCGGGAACTAGATCGAGA, the sensor-assay potency score (higher = more potent) is -0.428.

In another test the target is SLC13A5. The description is as above. Particulars: shRNA.
In turn, TTGCTGTCAGGAAACAACTCGT came in with a sensor-assay potency score (higher = more potent) of -0.663.
TTTAAAATTGAATCTCATGTAA had a sensor-assay potency score (higher = more potent) of -0.532.
The same measure, in the same setting: the same measure for TTATGTTCATTATGACTCCTGT: 0.0164; for TACACAACCTCTTCCGCTCTTG: -0.374.
Still for that read-out and setting: the same measure for TTGTCTCTCATGTCTGTCTCTT: -0.189; for TTGACAGCCAAAAACACACAGA: -0.786; for TTTAATGAGAGCAAGAGCTGGA: 0.762.
Same read-out and setting: the same measure for TTGTCCACCAGCTCCAGGCCGG: -0.842.

The values are drawn from the OligoGym collection.
Further: reference of the scale not given here.
